Assay outcomes deposited in PubChem by Sanford-Burnham Center for Chemical Genomics.
CD11b adhes inh: blocks human CD11b/CD18 adhesion to fibrinogen; P05107+P11215; K562 CD11b/CD18 adhesion to fibrinogen, ATPlite luminescence; Mn2+ added to activate the integrin; inhibition, % at 10 µM; 0.54% of 93,000 active; AID 1497;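 active = primary inhibition of 50% or more at 10 µM, then 40% or more on retest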
CYP2C9 act: activators of human CYP2C9 | recombinant CYP2C9, luciferin-H conversion, luminescence; stronger effect = higher value; factor 1 = untreated enzyme, 0 = blocked | activation factor at 5 µM | 1.4% of 96,000 active;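 active = activation factor of 2 or more for CYP2C9 at a 5 µM dose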
Target sequence (P11712 whole entry, looked up): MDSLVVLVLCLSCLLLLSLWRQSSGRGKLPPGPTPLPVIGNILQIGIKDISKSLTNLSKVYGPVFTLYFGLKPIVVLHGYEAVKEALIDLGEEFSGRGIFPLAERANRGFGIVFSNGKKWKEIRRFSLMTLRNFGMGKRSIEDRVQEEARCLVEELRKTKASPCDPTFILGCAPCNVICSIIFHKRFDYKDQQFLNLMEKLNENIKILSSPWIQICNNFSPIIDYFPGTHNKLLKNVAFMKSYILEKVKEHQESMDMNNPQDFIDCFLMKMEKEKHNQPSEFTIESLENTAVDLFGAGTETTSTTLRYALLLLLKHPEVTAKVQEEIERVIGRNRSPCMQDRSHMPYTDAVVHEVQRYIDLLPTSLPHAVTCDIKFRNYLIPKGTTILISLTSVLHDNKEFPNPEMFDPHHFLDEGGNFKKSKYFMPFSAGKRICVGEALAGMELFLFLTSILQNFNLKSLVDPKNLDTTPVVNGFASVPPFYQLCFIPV
CYP2C19 activ: increases human CYP2C19 enzyme activity; activation factor at 5 µM; recombinant CYP2C19, luciferin-H EGE luminescence; stronger effect = higher value; 0 = fully inhibited enzyme, 1 = untreated enzyme; 96,000 tested, under 10 active; P33261;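 active = activation factor of at least 2 at 5 µM in the primary screen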
CYP2C9 inhib: blocks human cytochrome P450 2C9. P11712. CYP2C9 Supersomes, luciferin-H conversion, luminescence. inhibition, % at 5 µM. 20% of 96,000 active. AID 777;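 active = blocking of liver enzyme CYP2C9 beyond about 50% at 5 µM, limit read from the data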
CYP2C19 inh: blocks human cytochrome P450 2C19; P33261; CYP2C19 Supersomes, luciferin-H EGE luminescence, 30 min; inhibition, % at 5 µM; 21% of 96,000 active; AID 778;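 active = CYP2C19 inhibition above a set limit at 5 µM in the primary screen, cut at about 50% in these data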
Mac1 fbg enh: enhancers of human CD11b/CD18 binding to fibrinogen; K562 CD11b/CD18 adhesion to fibrinogen, ATPlite luminescence; 0.07% of 93,000 active; AID 1499; activation, % at 10 µM; P05107+P11215;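 active = 10 µM primary screen giving 50% or more activity, confirmed by 40% or more on retest at that dose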
Numbers stand for hits. Rows were chosen to be rich in hits. Some 28% of all compounds tested hit in one or more screens of this group.

How did Cc1ccccc1-n1cnnc1SCC(=O)N1CCN(c2ccccc2)CC1 do in these assays?
CD11b adhes inh: inactive; CYP2C9 act: inactive; CYP2C19 activ: inactive; CYP2C9 inhib: inactive; CYP2C19 inh: inactive; Mac1 fbg enh: inactive

How did CC1=C(C(=O)NC2CCC(C)CC2)C2(CCC(C)CC2)OC1=O (stereo unspecified) do in these assays?
CD11b adhes inh: inactive; CYP2C9 act: inactive; CYP2C19 activ: inactive; CYP2C9 inhib: inactive; CYP2C19 inh: inactive; Mac1 fbg enh: inactive

Results for O=C1c2ccccc2C(=O)N1CCCCN(C(=O)c1ccco1)c1ccc(Cl)cc1 ?
CD11b adhes inh: inactive; CYP2C9 act: inactive; CYP2C19 activ: inactive; CYP2C9 inhib: 82.5; CYP2C19 inh: 56.6; Mac1 fbg enh: inactive

How did COc1ccc(/C=C2/N=C(c3cccs3)OC2=O)cc1OC(C)C do in these assays?
CD11b adhes inh: inactive; CYP2C9 act: inactive; CYP2C19 activ: inactive; CYP2C9 inhib: 72; CYP2C19 inh: inactive; Mac1 fbg enh: inactive

Results for O=[N+]([O-])c1cc(S(=O)(=O)N2CCCCCC2)ccc1F ?
CD11b adhes inh: inactive; Mac1 fbg enh: inactive

How did Cn1c(C(=O)O)c(CC(=O)NCc2cccnc2)c2ccccc21 do in these assays?
CD11b adhes inh: inactive; CYP2C9 act: inactive; CYP2C19 activ: inactive; CYP2C9 inhib: 63; CYP2C19 inh: inactive; Mac1 fbg enh: inactive

Results for O=C(Nc1cccc(Oc2ccc3c(c2)C(=O)NC3=O)c1)c1cccs1 ?
CD11b adhes inh: inactive; Mac1 fbg enh: inactive

Results for Cc1n[nH]c(C)c1Cc1ccc(C(=O)O)cc1 ?
CD11b adhes inh: inactive; CYP2C9 act: inactive; CYP2C19 activ: inactive; CYP2C9 inhib: inactive; CYP2C19 inh: inactive; Mac1 fbg enh: inactive

How did C=CCn1c(Cc2cccs2)nnc1SCC(=O)c1ccc2ccccc2c1 do in these assays?
CD11b adhes inh: inactive; CYP2C9 act: inactive; CYP2C19 activ: inactive; CYP2C9 inhib: inactive; CYP2C19 inh: 55.1; Mac1 fbg enh: inactive

What do the screens show for `COc1ccc(C(=O)NC(=S)NCc2ccco2)cc1OC`?
CD11b adhes inh: inactive; CYP2C9 act: inactive; CYP2C19 activ: inactive; CYP2C9 inhib: 69.5; CYP2C19 inh: 53.9; Mac1 fbg enh: inactive

Results for O=C(CCN1CCc2ccccc2C1)Nc1ccccc1 ?
CD11b adhes inh: inactive; CYP2C9 act: inactive; CYP2C19 activ: inactive; CYP2C9 inhib: 60; CYP2C19 inh: 91; Mac1 fbg enh: inactive

What do the screens show for `COc1cc(-c2nnc(SC(C)C(=O)Nc3c(C)n(C)n(-c4ccccc4)c3=O)o2)cc(OC)c1OC` (stereo unspecified)?
CD11b adhes inh: inactive; CYP2C9 act: inactive; CYP2C19 activ: inactive; CYP2C9 inhib: inactive; CYP2C19 inh: inactive; Mac1 fbg enh: inactive

Results for O=C(O)C(Cc1c[nH]c2ccccc12)NS(=O)(=O)c1cccc2nsnc12 (stereo unspecified) ?
CD11b adhes inh: inactive; Mac1 fbg enh: inactive

How did Cc1ccc(NC(=O)C(C)c2ccc([N+](=O)[O-])cc2)cc1Cl (stereo unspecified) do in these assays?
CD11b adhes inh: inactive; Mac1 fbg enh: inactive

What do the screens show for `CCC1(C)Cc2c(c(=O)n(-c3ccccc3)c3ncnc(N)c23)CO1` (stereo unspecified)?
CD11b adhes inh: inactive; CYP2C9 act: inactive; CYP2C19 activ: inactive; CYP2C9 inhib: inactive; CYP2C19 inh: inactive; Mac1 fbg enh: inactive

How did Cc1c(C(=O)NCc2cccs2)oc2ccc(Br)cc12 do in these assays?
CD11b adhes inh: inactive; CYP2C9 act: inactive; CYP2C19 activ: inactive; CYP2C9 inhib: inactive; CYP2C19 inh: inactive; Mac1 fbg enh: inactive

How did CCCCC(=O)Nc1cccc(NC(=O)c2ccc(Br)o2)c1 do in these assays?
CD11b adhes inh: inactive; CYP2C9 act: inactive; CYP2C19 activ: inactive; CYP2C9 inhib: 92.8; CYP2C19 inh: 69.6; Mac1 fbg enh: inactive

Results for COc1ccc(OC)c(S(=O)(=O)Nc2ccc(C(N)=O)cc2)c1 ?
CD11b adhes inh: inactive; CYP2C9 act: inactive; CYP2C19 activ: inactive; CYP2C9 inhib: inactive; CYP2C19 inh: 59.9; Mac1 fbg enh: inactive

Results for CCCOc1ccccc1N1C(=O)CC(N2CCOCC2)C1=O (stereo unspecified) ?
CD11b adhes inh: inactive; CYP2C9 act: inactive; CYP2C19 activ: inactive; CYP2C9 inhib: inactive; CYP2C19 inh: inactive; Mac1 fbg enh: inactive

How did O=C(CSc1nnc(-c2cccnc2)n1Cc1ccco1)N1CCc2ccccc21 do in these assays?
CD11b adhes inh: inactive; CYP2C9 act: inactive; CYP2C19 activ: inactive; CYP2C9 inhib: inactive; CYP2C19 inh: 56; Mac1 fbg enh: inactive

What do the screens show for `COc1cccc(C2CC(c3ccccc3)n3ncnc3N2)c1` (stereo unspecified)?
CD11b adhes inh: inactive; CYP2C9 act: inactive; CYP2C19 activ: inactive; CYP2C9 inhib: inactive; CYP2C19 inh: 51.3; Mac1 fbg enh: inactive

What do the screens show for `CCOc1ccc(S(=O)(=O)Nc2nc3ccc(OC)cc3s2)cc1`?
CD11b adhes inh: inactive; CYP2C9 act: inactive; CYP2C19 activ: inactive; CYP2C9 inhib: 98.6; CYP2C19 inh: 82.3; Mac1 fbg enh: inactive

Results for COc1ccc(CNC(=O)Oc2ccccc2)cc1Cl ?
CD11b adhes inh: inactive; CYP2C9 act: 2.4; CYP2C19 activ: inactive; CYP2C9 inhib: inactive; CYP2C19 inh: 63; Mac1 fbg enh: inactive

How did Cc1nc2ccc(S(=O)(=O)NCC(=O)NCc3ccc4c(c3)OCO4)cc2s1 do in these assays?
CD11b adhes inh: inactive; CYP2C9 act: inactive; CYP2C19 activ: inactive; CYP2C9 inhib: inactive; CYP2C19 inh: inactive; Mac1 fbg enh: inactive

What do the screens show for `C/C(=N\NC(=O)c1c(Cl)c(C)nn1C)c1cccc(NC(=O)COc2ccccc2)c1`?
CD11b adhes inh: inactive; CYP2C9 act: inactive; CYP2C19 activ: inactive; CYP2C9 inhib: inactive; CYP2C19 inh: inactive; Mac1 fbg enh: inactive

Results for CCN(Cc1ccncc1)S(=O)(=O)c1ccc(C(C)=O)cc1 ?
CD11b adhes inh: inactive; CYP2C9 act: inactive; CYP2C19 activ: inactive; CYP2C9 inhib: 86.9; CYP2C19 inh: 91.4; Mac1 fbg enh: inactive

What do the screens show for `CC(=O)Nc1ccc(S(=O)(=O)Nc2nnc(C3CCCCC3)s2)cc1`?
CD11b adhes inh: inactive; CYP2C9 act: inactive; CYP2C19 activ: inactive; CYP2C9 inhib: inactive; CYP2C19 inh: inactive; Mac1 fbg enh: inactive

Results for CCOC(=O)C1CCCN(C(=O)c2cnn3c(C(F)F)cc(-c4ccc(C)cc4)nc23)C1 (stereo unspecified) ?
CD11b adhes inh: inactive; CYP2C9 act: inactive; CYP2C19 activ: inactive; CYP2C9 inhib: 73; CYP2C19 inh: inactive; Mac1 fbg enh: inactive

Results for CC(C)CC(OC(=O)c1cccs1)C(=O)NCC1CCCO1 (stereo unspecified) ?
CD11b adhes inh: inactive; CYP2C9 act: inactive; CYP2C19 activ: inactive; CYP2C9 inhib: 84.0; CYP2C19 inh: 58.0; Mac1 fbg enh: inactive

Results for Cc1nc2ccc(S(=O)(=O)c3ccc4nc(C)[nH]c4c3)cc2[nH]1 ?
CYP2C9 act: inactive; CYP2C19 activ: inactive; CYP2C9 inhib: inactive; CYP2C19 inh: inactive

What do the screens show for `O=C(OCC(=O)N1CCCC1)c1cccs1`?
CD11b adhes inh: inactive; CYP2C9 act: inactive; CYP2C19 activ: inactive; CYP2C9 inhib: inactive; CYP2C19 inh: inactive; Mac1 fbg enh: inactive

How did CCN(CC)C(=O)Oc1ccc(Cl)c2ccccc12 do in these assays?
CD11b adhes inh: inactive; CYP2C9 act: inactive; CYP2C19 activ: inactive; CYP2C9 inhib: inactive; CYP2C19 inh: 67.2; Mac1 fbg enh: inactive

What do the screens show for `COc1ccc(OC)c(-c2cc(C(=O)NCc3ccco3)no2)c1`?
CD11b adhes inh: inactive; CYP2C9 act: 2.9; CYP2C19 activ: inactive; CYP2C9 inhib: inactive; CYP2C19 inh: inactive; Mac1 fbg enh: inactive
